PubChem BioAssay AID492992 (Johns Hopkins Ion Channel Center, 2010)
Out of some 4,900 compounds screened, about 2,100 (43%) were called active.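 How the source made its calls: active means thallium signal inhibited by more than 5 SD of the compound-free buffer control wells, on both duplicate plates; inactive means the rest.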 The set was probably picked from earlier hits. Only a sample is shown.

target: Potassium channel subfamily K member 9 (Homo sapiens) (UniProt Q9NPC2); assay: KCNK9 potassium channel inhibitors, confirmation, HEK293 cells, thallium flux, duplicate (AID 492992); conditions: FluxOR thallium flux fluorescence, at 10 µM; hits give high values;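 on inhibition: 0% = assay buffer control wells without compound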
Sequence (Q9NPC2 whole entry, looked up): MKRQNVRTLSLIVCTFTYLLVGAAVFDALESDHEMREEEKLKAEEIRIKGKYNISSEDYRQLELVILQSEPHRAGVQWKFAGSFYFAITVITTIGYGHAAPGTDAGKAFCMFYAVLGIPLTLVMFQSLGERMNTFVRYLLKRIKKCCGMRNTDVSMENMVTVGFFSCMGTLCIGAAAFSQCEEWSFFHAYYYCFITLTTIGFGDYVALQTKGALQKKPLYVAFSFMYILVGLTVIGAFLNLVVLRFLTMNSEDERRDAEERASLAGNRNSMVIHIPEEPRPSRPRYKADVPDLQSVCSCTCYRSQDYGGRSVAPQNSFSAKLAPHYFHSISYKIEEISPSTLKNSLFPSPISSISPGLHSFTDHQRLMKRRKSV

SMILES	inhibition
O=C(Nc1ccccc1[N+](=O)[O-])C1C(c2ccccc2)=C1c1ccccc1	40% (active)
O=C(Nc1ccc2c(c1)CCC2)c1cccc(S(=O)(=O)Nc2ccccc2Cl)c1	inactive
C=CCc1cc(S(=O)(=O)c2ccc(O)c(CC=C)c2)ccc1O	69% (active)
CCc1nnc(NS(=O)(=O)c2ccc(NC(=S)NC(=O)/C=C/c3cccs3)cc2)s1	inactive
O=C(NCCCc1ccccc1)c1cc(COc2c(F)cccc2F)on1	inactive
COc1ccc([N+](=O)[O-])cc1-c1nc2ccccc2nc1-c1ccccc1	inactive
Cc1ncoc1C(=O)N1CCCC(C(=O)c2ccc3c4c(cccc24)CC3)C1 (stereo not given)	inactive
O=C(NCCc1ccccc1)c1ccc2c(c1)N(Cc1ccccc1)CCS2	inactive
O=C(NCc1ccccc1)C1=C[C@@H](C2CCCCC2)C[C@@H](OCc2ccc(CO)cc2)O1	inactive
Cc1[nH]c2ccccc2c1CCN(Cc1cccs1)C(=S)NC(C)(C)C	inactive
COc1cccc2sc(NNC(=O)c3nc4ccccc4s3)nc12	inactive
CCCCC(=O)Nc1ccccc1N1CCN(c2ccc(F)cc2)CC1	69% (active)
O=C(COc1ccc(Cl)cc1Cl)N/N=C/c1ccccn1	47% (active)
Cc1cccc(C(=O)Nc2ccccc2N2CCN(c3ccc(F)cc3)CC2)c1	40% (active)
COc1cccc(-c2cnc(OC(C)(C)C)nc2OC(C)(C)C)c1	inactive
Cc1ccc(NC2CCCN(C(=O)CCC3(C)CC3)C2)cc1C (stereo not given)	inactive
CN(CCOc1ccccc1)C(=O)c1cc(COc2c(F)cccc2F)on1	inactive
Cc1[nH][nH]c(=O)c1C(c1ccc(-c2ccc(Cl)cc2)o1)c1c(C)[nH][nH]c1=O	inactive
CCc1cccc(C)c1N(C(=O)Cn1c(CO)nc2ccccc21)C(C)COC (stereo not given)	37.5% (active)
O=C(/C=C/NNC(=O)c1cccc(Br)c1)c1ccccc1	60% (active)
CCCSc1nc(NCc2ccco2)c2c3c(sc2n1)COC(C)(CC)C3 (stereo not given)	40% (active)
O=C(CSCc1ccc(Cl)cc1)N1CCN(Cc2ccc3c(c2)OCO3)CC1	inactive
COCCN(C(=S)Nc1cccc(Cl)c1C)C(C)c1ccco1 (stereo not given)	inactive
COc1ccc(NC(=O)CN(C)CC(=O)Nc2cccc(C(F)(F)F)c2)cc1	44.5% (active)
COC(=O)c1cccc(C(=O)N2CCCC(Nc3ccc4c(c3)OCCO4)C2)c1 (stereo not given)	inactive

SMILES	inhibition
COc1ccc(C(=O)C2CCCN(Cc3ccc4nonc4c3)C2)c(C)c1 (stereo not given)	inactive
Cc1csc(Nc2ccc(Cl)cc2)[n+]1-c1ccc(Cl)cc1	inactive
c1ccc(C(c2ccccc2)N2CCN(Cc3nnnn3C3CCCCC3)CC2)cc1	34.5% (active)
COc1ccc(CCNc2ncnc3c2nnn3Cc2ccccc2)cc1	inactive
CC(C)(C)NC(=O)NC(=O)CN1CCC(Cc2ccccc2)CC1	inactive
Cc1ccccc1CSc1nnc(CCCCCNC(=O)OC(C)(C)C)o1	inactive
CC1CCN(C(=O)c2ccc(CSc3ccc(Cl)cc3)cc2)CC1	inactive
CSc1cccc(NC(=S)N(C(C)C)C(C)c2ccccn2)c1 (stereo not given)	66.5% (active)
CCOC(=O)C1(CCOc2ccccc2)CCN(Cc2cc(OC)c(O)cc2Cl)CC1	inactive
CC(C)N(C(=O)CSc1nc(COc2ccccc2)nc2ccccc12)C(C)C	76.5% (active)
O=C(Cc1ccccc1)n1nc(-c2ccccc2)nc1NCc1ccco1	inactive
CCOC(=O)Cc1cc(=O)[nH]c(=O)[nH]1	25% (active)
N#Cc1nc(Cc2cccc3ccccc23)oc1NCc1ccc2c(c1)OCO2	45% (active)
COC(=O)Cn1cnc2scc(-c3ccc(C)c(C)c3)c2c1=O	inactive
CCOC(=O)CSc1nc2c(sc(=S)n2CCc2ccccc2)c(=O)n1Cc1ccco1	29.5% (active)
CCOC(=O)c1cc2sccc2n1Cc1ccc(C#N)cc1	65% (active)
O=C(NC1Cc2ccccc2C1)c1cc(COc2cccc(C(F)(F)F)c2)on1	inactive
Cc1cccc2cc(CN(Cc3nnnn3Cc3ccccc3)C3CCCC3)c(=O)[nH]c12	27% (active)
COc1cccc(NC(=S)N(CCc2c(C)[nH]c3ccccc23)Cc2ccco2)c1	59% (active)
CCCCCCCCCCOC(=O)Cn1c(COc2cccc(OC)c2)[n+](C)c2ccccc21	67% (active)
Cc1cc(OC(C)C(=O)Nc2ccc(S(=O)(=O)Nc3onc(C)c3C)cc2)cc(C)c1Cl (stereo not given)	inactive
O=[N+]([O-])c1ccc(N2CCN(CC(O)COc3ccccc3)CC2)cc1 (stereo not given)	inactive
COc1cccc(CN(C)C(=O)CC23CC4CC(CC(C4)C2)C3)c1OC	inactive
CCOC(=O)C(C)n1cnc2scc(-c3ccc(C)c(C)c3)c2c1=O (stereo not given)	inactive
Cc1cccc(N2CCN(C(=O)c3cccc(S(=O)(=O)N4CCc5ccccc5C4)c3)CC2C)c1 (stereo not given)	inactive
